Measurements from PubChem BioAssay (NCI).
Values joined by “and” are separate entries in the source; they are usually repeats but may differ in a detail not shown here. Equal entries are not always repeated. About 83,000 compounds went through this panel and 20% of them were active in at least one assay; those are over-represented in the sample as a whole.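 Cells were grown in 96-well plates and exposed to the test compound at a single concentration for 48 hours; results are reported as percent growth, with values below 10 considered active.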 Active and inactive are the calls of the source.

Test system: HL-60(TB) leukemia
Test: NCI-60 one-dose screen, 48 h (100 = growth as untreated, 0 = no growth, -100 = all killed)
Conditions: 10 µM unless noted

Row | SMILES | growth
1 | CCCCN1C(=O)/C(=c2\sc3n(c2=O)C2C(NN=3)N(CC)C(=O)N2CC)c2cccc(C)c21 (stereo not given) | 2.95% (active)
2 | CCc1ccc(NC(=O)N[C@@H](Cc2cccc(F)c2)C(=O)N[C@@H]2C(=O)N3CCC[C@H]3C(=O)N3CCCC[C@H]3C(=O)N[C@@H](C)C(=O)N3C[C@H](C)C[C@H]3C(=O)O[C@H]2C)c(F)c1 | 8.27% (active)
3 | COc1ccc(Cn2cc3c(c2-c2ccccc2)CCCc2cnoc2-3)cc1[N+](=O)[O-] | 27% (inactive)
4 | CCCCSC1=C(Cl)CN(c2ccc(Cl)cc2)C1=O | 85.4% (inactive)
5 | Cc1ccc(-n2c(/C=C3\C(=O)Nc4ccccc43)ccc2CO)cc1 | 25.4% (inactive)
6 | COc1ccccc1NCc1cccn1Cc1ccc(F)cc1 | 104% (inactive)
7 | CN(C)CCCNc1c2ccc(Cl)cc2nc2c1oc1ccccc12 | -1.28% (active)
8 | Cc1ccc2c(n1)C(=O)C(Cl)=C(Nc1ccccc1C(=O)OC(C)(C)C)C2=O | -32.7% (active)
9 | Cc1occc1-c1nc2s/c(=C/c3ccc(-c4cc(C(F)(F)F)ccc4Cl)o3)c(=O)n2n1 | 106% (inactive)
10 | CC(c1ccccc1)N1C(=O)/C(=C/c2csc(C#N)n2)SC1=S (stereo not given) | 4.32% (active)
11 | COc1ccc(/C=N/NC(=O)CSc2nc(-c3cnccn3)cc(-c3cccs3)c2C#N)cc1OC | 101% (inactive)
12 | O=C(/C=C1\C=CN(CCCCF)c2ccccc21)n1ccc2ccccc21 | 121% (inactive)
13 | Oc1ccc(CSc2nnc(-c3ccncc3)o2)c2cccnc12 | 8.26% (active)
14 | O=S(=O)(NCCCNc1nccc(-c2[nH]c(-c3ccccc3)nc2-c2ccc(Cl)c(O)c2)n1)c1cccc2ccccc12 | 9.79% (active)
15 | COc1ccc2c(c1)c(-c1nc(N)nnc1-c1c[nH]c3ccccc13)cn2C | 3.5% (active)
16 | CC1=N[C@@H]2CN(C(=O)OC(C)(C)C)C[C@@H]2n2c1cc1ccccc1c2=O | 99.9% (inactive)
17 | O=C(Nc1ccc(N=Cc2c(O)[nH]c3ccccc23)cc1)Nc1ccc(S(=O)(=O)Nc2ncccn2)cc1 | 117% (inactive)
18 | CN(c1ccc(Cl)cc1)S(=O)(=O)c1ccc(-c2cnc(C3CC3)o2)cc1 | -15.9% (active)
19 | CN1c2ccccc2Sc2cc(/C=N/Nc3ccnc4cc(Cl)ccc34)ccc21 | 77.1% (inactive)
20 | COc1cc(-c2nc(-c3ccccc3)[nH]c2-c2ccnc(NCCCNS(=O)(=O)c3ccc(C(F)(F)F)cc3)n2)ccc1Cl | 13.9% (inactive) and 37.8% (inactive)

Row | SMILES | growth
21 | COc1ccc2[nH]cc(/C=N/Nc3nc4ccccc4s3)c2c1 | 39.1% (inactive)
22 | C=C(C)C(=O)O[C@H]1C[C@@]2(C)OC(=CC2=O)/C(C)=C\[C@H]2OC(=O)C(=C)[C@H]12 | -20.9% (active)
23 | CCOC(=O)c1cccc(NC2=C(Cl)C(=O)c3nc(C)ccc3C2=O)c1 | 42% (inactive)
24 | O=C(CSc1nc2ccccc2c(=O)n1-c1ccccc1)Nc1cccc(C(=O)/C=C/c2ccccc2Cl)c1 | 108% (inactive)
25 | CS(=O)(=O)c1nccc(-c2c(-c3ccc(F)c(OCc4ccccc4)c3)nc3sccn23)n1 | 5.59% (active)
26 | C=CCn1c(SCC(=O)c2ccc(OC)cc2)nnc1-c1ccc(OC)cc1 | 90.8% (inactive)
27 | CCOC(=O)c1c(NC(=O)c2ccc(F)cc2F)sc2c1CCC(=O)C2 | 91.9% (inactive)
28 | CN1C(=O)/C(=C/C=C/c2ccco2)SC1=S | 99.6% (inactive)
29 | CC(C)=CCC[C@](C)(O)[C@H]1CC[C@]2(C)[C@@H]1CC[C@@H]1[C@@]3(C)CCC(NC(=O)c4ccccc4C(=O)O)C(C)(C)[C@@H]3CC[C@]12C (stereo not given in full) | 90.2% (inactive)
30 | COc1ccc(-c2cc(-c3ccc(Cl)cc3)nc3nc(N)nn23)cc1 | 72.2% (inactive)
31 | CN1CCN(Cc2ccc(NC(=O)c3cncc(C#Cc4cnc5ccc(OCC(C)(C)O)nn45)c3)cc2C(F)(F)F)CC1 | 1.93% (active)
32 | CNC(=O)c1cc(N2CCc3cc(NC(=O)Nc4ccc(Cl)c(Cl)c4)ccc32)ccn1 | 124% (inactive)
33 | COc1ccc(C(=O)c2c(N)c(C#N)cn2-c2ccc(Cl)cc2Cl)cc1 | 84.7% (inactive)
34 | Oc1c(Cl)cc(Cl)c2ccc(CN3CCCCC3)nc12 | 32.9% (inactive)
35 | Fc1ccc(-c2nc(C(Cl)Cl)nc3cc(-c4ccccc4)nn23)cc1 | -8.76% (active)
36 | O=C(CCC(=O)N1CCOCC1)OCCCCCCSc1ccc([N+](=O)[O-])c2nonc12 | -45.4% (active)
37 | CNc1ncc2cc(-c3ccc(-c4ncccc4F)cc3Cl)c(=O)n(CC3OCC(N)CO3)c2n1 (stereo not given) | 20.5% (inactive)
38 | N#Cc1nc(-c2ccccc2)oc1N1CCC(CO)C1 (stereo not given) | 107% (inactive)
39 | Cc1cc(Br)ccc1-n1cc(C#N)c(N)c1C(=O)c1ccc(Br)cc1 | 110% (inactive)
40 | C#CCOc1ccccc1/C=N/Nc1nc(-c2ccc(Cl)cc2)cs1 | 90.8% (inactive)
